An excerpt weighted towards active compounds, which were near 13% of everything screened.
L major viab: Leishmania major promastigote growth inhibition. Leishmania major promastigotes, resazurin fluorescence viability. inhibition, % at 10 µM. 200,000 tested, 9% active. AID 1063; in the data active = inhibition above about 50%;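 note: promastigotes grown with compound for 44 hours at 28 °C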
CHOP inh: CHOP inhibition in unfolded protein response; CHO-K1 CHOP-promoter luciferase, tunicamycin-induced, 15-18 h; AID 2732; inhibition, % at 10 µM; 220,000 tested, 3.8% active;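 active = compounds that reduced the stress-induced luciferase reporter signal by more than about 70% of percent inhibition, limit read from the data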;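 note: 0% = tunicamycin plus vehicle and 100% = wells without tunicamycin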
RAM inhibit: inhibitors of the yeast RAM network | S. cerevisiae dse1pr::URA3 reporter, 5-FOA growth OD615, 2 d; analog-sensitive cbk1-as2 kinase mutant strain | 190,000 tested, 1.8% active | AID 868 | inhibition, % at 50 µM;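 active = inhibition above a set limit, 3 SD over mean compound inhibition, cut at about 8.4% in these data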;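 note: 0% = DMSO-only wells with no growth and 100% = 10 µM 1-NA-PP1 full growth; inhibition rescues growth on 5-FOA so higher OD means more RAM inhibition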
WT yeast gro inh: growth inhibition of WT yeast, mitochondrial fusion screen | mitochondrial fusion phenotypic screen, WT strain | inhibition, % at 10 µM | 190,000 tested, 2.1% active | AID 1362; in the data active = inhibition above about 58%; tested in S. cerevisiae
Numbers without * were called inactive; · = no result given.

SMILES | L major viab | CHOP inh | RAM inhibit | WT yeast gro inh
c1csc(C(c2nnnn2C2CCCC2)N2CCCC3(CCCCC3)C2)c1 (configuration not stated) | 40 | 51 | 2 | 70*
CC1CCc2nc(NC(=O)c3ccc(S(=O)(=O)N4CCCc5ccccc54)cc3)sc2C1 (configuration not stated) | 15 | -3 | 3 | -4
CCOc1cc(-c2cc(-c3ccc(C)cc3)nc(N)c2C#N)ccc1O | 1 | 70* | 5 | -11
NS(=O)(=O)c1ccc(CCNC(=O)c2ccc3c(c2)OCCO3)cc1 | 1 | 14 | 1 | 8
O=C(Nc1ccccc1)c1sccc1Oc1ccc([N+](=O)[O-])cc1F | 84* | 48 | 5 | 13
CCOC(=O)c1nn(-c2ccc(C)cc2)cc1C(=O)c1ccccc1 | 31 | -8 | 4 | -17
CCN1CCN(Cc2ccc(OCc3ccccc3)c(OC)c2)CC1 | 65* | -16 | 3 | -2
CC[C@@H](C)C(NC(=O)OC(C)(C)C)c1cn([C@@H](Cc2cc3ccccc3[nH]2)C(=O)N2CCN(C(=O)OC(C)(C)C)CC2)nn1 (some centres not stated) | -1 | 17 | 4 | -1
O=C(NCC1CCCN(Cc2cccc(OCCO)c2)C1)c1ccc(F)cc1 (configuration not stated) | -1 | 21 | 1 | -6
CC(CN1CCN(C)CC1)OC(=O)c1ccc(F)cc1 (configuration not stated) | 7 | 2 | 1 | -3
COC(=O)NCC(c1cccnc1)N1CCN(c2ccccc2)CC1 (configuration not stated) | 45 | 15 | 0 | 4
COc1cccc(NC(=O)Nc2ccc(C)c(Cl)c2)c1 | -5 | 88* | 3 | -2
COc1cccc(C2=CC(c3ccccc3)n3nnnc3N2)c1 (configuration not stated) | 45 | -14 | 0 | 68*
O=C(NC1CCCC1)C(c1ccncc1)N(Cc1ccccc1)C(=O)c1ccc(-c2ccccc2)[nH]1 (configuration not stated) | 97* | 37 | 2 | 12
CCOC(=O)c1cccc(NC(=O)c2ccc(N(C)C)cc2)c1 | 44 | 0 | 3 | -6
O=C(c1ccc2ccccc2c1)N1CCN(c2ccc(O)cc2)CC1 | 90* | 16 | 0 | 21
COc1ccc(/C=C2\C(=O)N(c3nc(-c4ccc(Br)cc4)cs3)N=C2c2ccccc2)cc1 | -1 | · | · | ·
CCCn1c(SCC(=O)Nc2cc(S(=O)(=O)N3CCOCC3)ccc2OC)n[nH]c1=O | 0 | -3 | 1 | -5
CCC(C)NC(=O)CCSc1ccc(C)cc1 (configuration not stated) | -2 | -15 | 0 | 15
COc1cc(CNCCN(C)C)c(Br)cc1OC1CCCC1 | 31 | 23 | -1 | 3
COC(=O)c1[nH]c2ccc(Br)cc2c1NC(=O)CN1CCN(C2CCCCC2)CC1 | 101* | 16 | 2 | 20
CCOc1ccc(C(=O)N2CCN(Cc3ccccc3)CC2)cc1 | -3 | 11 | 1 | 15
C/C(=N\N(Cc1ccccc1)c1ccccc1)c1ccncc1 | 35 | 31 | 4 | 39
COc1ccc2c(c1)C(C)=CC(C)(C)N2S(=O)(=O)c1ccc(C)cc1 | 98* | -14 | 8 | 45
COc1ccc(NC(=O)C(c2cc3c(cc2[N+](=O)[O-])OCO3)N(C)c2ccccc2)cc1 (configuration not stated) | 81* | 51 | 2 | 9
SMILES | L major viab | CHOP inh | RAM inhibit | WT yeast gro inh
Cc1ccc(-n2c(SCC(=O)Nc3cc(C)on3)nc3c([nH]c4ccccc43)c2=O)cc1 | 10 | 13 | 5 | -14
CN(C)/C=N/C(=S)Nc1ccc(Br)cc1F | -4 | 17 | 1 | -10
Cc1ccc(C)c(NC(=O)c2ccccc2NS(=O)(=O)c2cc([N+](=O)[O-])ccc2C)c1 | 63* | 74* | 4 | 80*
O=C(Cn1ncc(Cl)c(Cl)c1=O)c1ccc(Cl)cc1 | 76* | 102* | 2 | -13
CCCCCC/C=C/c1ccc(OC)c([C@H]2[C@H]3C=CC[C@@H](C)[C@@H]3C(=O)N2Cc2ccccc2)c1 | · | 0 | · | ·
CC(C)(C)c1ccc(C2C3=C(CCCC3=O)NC3=C2C(=O)c2ccccc23)cc1 (configuration not stated) | 88* | 21 | 2 | 3
COc1cccc(CN(C)Cc2nc(Cc3ccccc3Cl)no2)c1 | 3 | -6 | 0 | 1
O=C(NCc1ccc(Cl)cc1)C1CCN(S(=O)(=O)c2cc([N+](=O)[O-])ccc2Cl)CC1 | 80* | -26 | 3 | -21
CCCCCNc1nc(-c2ccccc2)nc(-n2ccnc2)n1 | 40 | 72* | 3 | 14
Nc1c(C(=O)NC2CCCC2)sc2nc(-c3cccs3)ccc12 | 24 | 61 | 4 | 62*
Cc1ccc(NC(=O)c2cc(N3C(=O)C=CC3=O)ccc2Cl)cc1C | -6 | 104* | 0 | 9
CC1=CC(C)(C)N(S(=O)(=O)c2ccc(C)cc2)c2cc(C)ccc21 | 99* | · | 6 | 76*
CC[C@@H]1CC=C[C@H]2[C@H]1C(=O)N(Cc1ccccc1)[C@H]2c1cc(C)ccc1F | · | 54 | · | ·
O=C1c2ccccc2C(=O)N1CCCCN(C(=O)c1cc([N+](=O)[O-])cc([N+](=O)[O-])c1)c1ccc(Cl)cc1 | 99* | 12 | 4 | 24
Cc1cccc(-n2cc(CNCCN3CCOC3=O)c(-c3cccc(F)c3)n2)c1 | 11 | -10 | 2 | 4
CSCCC(NS(=O)(=O)c1ccc(Cl)cc1)C(=O)OCC(=O)NC12CC3CC(CC(C3)C1)C2 (configuration not stated) | 1 | 74* | 2 | -1
Cc1cc(=O)c(C(=O)O)nn1-c1ccc(Cl)cc1 | · | -6 | · | ·
O=C1CC(N2CCN(C/C=C/c3ccccc3)CC2)C(=O)N1Cc1cccs1 (configuration not stated) | 89* | 57 | 1 | 8
COC(=O)c1ccc(C(=O)OC)c(-n2c(=O)c3ccccc3c3ccccc3c2=O)c1 | -5 | -20 | -1 | 3
O=C(CCN1CCCCC1)N/N=C/c1ccc(Br)cc1 | 83* | -22 | 2 | -2
COc1ccccc1C(O)P(=O)(OC1CCCCC1)OC1CCCCC1 (configuration not stated) | · | 5 | · | ·
COc1ccc(C(C)(C)C)cc1NC(=O)Cn1cnnn1 | -16 | 10 | 2 | 1
NNC(=O)Cn1c(-c2ccccc2)cc(=O)n2ncnc12 | · | 9 | · | ·
Cc1ccc(NCCC(=O)c2cccc([N+](=O)[O-])c2)c(C)c1 | 97* | -61 | 0 | 11
COC(=O)c1cc2ccsc2n1Cc1nc(-c2cccc(Cl)c2)oc1C | 34 | 33 | 4 | 25
SMILES | L major viab | CHOP inh | RAM inhibit | WT yeast gro inh
NCCCC[C@H](NC(=O)C1CCNCC1)c1nnc(CN)o1 | -4 | 30 | 0 | -1
CCN(c1cccc(C(F)(F)F)c1)S(=O)(=O)c1ccc2c(c1)CCN2C(C)=O | 60* | 28 | 1 | -13
Nc1nc(SCC(=O)NCc2ccccc2)[nH]c(=O)c1NC(=O)c1ccccc1F | -10 | 3 | 5 | -12
CCN(CC)C(=O)C1CCCN(Cc2ccc3c(c2)OCO3)C1 (configuration not stated) | 44 | 31 | 0 | 2
CCc1nc2ccc(C(=O)O)cc2nc1CC | 50* | 18 | 0 | -10
Cc1noc2ncnc(Oc3ccccc3Cl)c12 | -8 | 16 | 1 | -24
CC(c1cccs1)N(C)Cc1nc(CCc2ccccc2)no1 (configuration not stated) | 0 | 3 | 0 | 22
CCc1ccc(NC(=S)NC2CC3CCCC(C2)N3Cc2ccccc2)cc1 (configuration not stated) | 95* | 41 | 1 | 43
Oc1ccc(-c2nccc(-c3ccc(Cl)cc3)n2)cc1 | 14 | 39 | 3 | 7
O=C(CSc1nnc(Cc2cccs2)n1C1CCCCC1)N1CCCc2ccccc21 | 95* | 41 | 1 | 6

Screens from PubChem.
